NPR1 antag – human Npr1 receptor antagonism; HEK293 hNpr1 GloSensor cGMP, ANP-stimulated luminescence; actives 1.6% (n = 76,000); Potency, µM (top dose mostly 46.3 µM), inactives show top-dose activity change, negative = inhibition, hits mostly inhibitors; P16066; AID 1347048; calls by dose curve; also: nearly all actives have a fitted effect of over 60% in size
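Compound pre-incubated 30 min at room temperature on GloSensor-loaded HEK293 cells stably carrying hNpr1 and the pGS-40F cGMP biosensor. Stimulation uses hNppA at 0.1 nM final; luminescence is taken at baseline and 20 min post-agonist.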
HEK cytotox – cytotoxic compounds in HEK 293 cells | HEK 293 viability, ATP luminescence (CellTiter-Glo), 48-72 h | Potency, µM (series often up to 115 µM), without a hit: top-dose activity change, negative = cytotoxicity, actives largely listed as inhibitors | actives 6.6% (n = 94,000); also: nearly all actives have a fitted effect of over 60% in size
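HEK 293 seeded at 250 cells/well receive compound via pintool. After 48 or 72 hr at 37 degree Celsius, 5% CO2 and 95% humidity, CellTiter-Glo is dispensed and luminescence read following 10 min at room temperature.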
NIH3T3 tox – cytotoxic compounds in NIH 3T3 cells | NIH 3T3 viability, CellTiter-Glo ATP luminescence, 48-72 h | Potency, µM (series often up to 96.7 µM), inactives show top-dose activity change, negative = cytotoxicity, hits mostly inhibitors | actives 4.3% (n = 94,000) | AID 1345082; also: nearly all actives have a fitted effect of over 55% in size
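Cytotoxicity was measured by CellTiter-Glo ATP luminescence after 48 or 72 h compound exposure at 37 °C. Mouse NIH 3T3 fibroblasts were seeded at 400 cells/well and dosed by 23 nL pin transfer.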
FLuc inh – Photinus pyralis luciferase inhibition; Potency, µM (highest dose often 115 µM), most hits filed as inhibitors; purified P. pyralis luciferase, luminescence, biochemical; P08659; AID 1347043; actives 2.5% (n = 76,000); also: nearly all actives have a fitted effect of over 65% in size
Target sequence (P08659 whole entry, looked up): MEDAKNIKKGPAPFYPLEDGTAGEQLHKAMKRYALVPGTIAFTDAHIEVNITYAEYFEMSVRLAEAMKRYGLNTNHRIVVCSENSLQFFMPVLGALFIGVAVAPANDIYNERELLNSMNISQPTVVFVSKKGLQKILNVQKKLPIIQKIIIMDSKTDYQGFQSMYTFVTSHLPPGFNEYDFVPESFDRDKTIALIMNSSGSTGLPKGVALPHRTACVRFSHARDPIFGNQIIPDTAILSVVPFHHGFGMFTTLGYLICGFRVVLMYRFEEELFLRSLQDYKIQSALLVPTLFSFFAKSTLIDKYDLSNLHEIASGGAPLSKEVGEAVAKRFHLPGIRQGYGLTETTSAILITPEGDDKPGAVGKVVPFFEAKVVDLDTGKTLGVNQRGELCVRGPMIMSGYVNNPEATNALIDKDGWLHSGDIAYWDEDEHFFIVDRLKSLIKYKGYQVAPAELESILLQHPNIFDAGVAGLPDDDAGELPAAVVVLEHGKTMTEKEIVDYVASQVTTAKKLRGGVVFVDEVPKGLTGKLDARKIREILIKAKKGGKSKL
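Biochemical qHTS: compound (6-point titration) added to 10uM D-luciferin plus 10uM ATP in Tris acetate pH 7.5 buffer with Mg, Tween-20 and BSA, then purified enzyme at 10nM; light output imaged.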
* = called active by the depositor; i = inactive; ? = inconclusive; / = no result given; [ ] = remark or other dose. In the library only some 11% were active in any assay of this set; here they are far more common. Unless noted, calls follow the shape of the dose curve; as a rule, active = well fitted curve in the direction sought with a large enough effect; inconclusive = small, poorly fitted or top-dose-only effect, or another doubt; inactive = no such curve, though single readings can be large; an effect the other way counts as inactive or inconclusive. % is scaled to controls: 0 for no effect and ±100 for the full control effect; potency is read from the fitted curve at half-maximal effect.

SMILES	NPR1 antag	HEK cytotox	NIH3T3 tox	FLuc inh
COc1cc2c(cc1OC)C(CNC(=O)c1cccs1)N(C(=O)Nc1cccc(F)c1)CC2 (centres undefined)	-3%	?	-19%	i
OC[C@@H]1CN(CC2CC2)C[C@H]1c1nc(-c2cccnc2)no1	1%	-28%	-12%	?
c1csc(CN2CC[C@H](c3nc4ccccc4[nH]3)C2)c1	-28%[70.6 µM]	?	100µM*	?
CC(=O)NCC(=O)NCC1CCN(c2cc(-c3ccc(Cl)cc3)[nH]n2)CC1	4%	-1%	-27%	?
COc1cccc(-c2ccc(C(=O)NCCN[S+](=O)([O-])c3cccc(C(F)(F)F)c3)cc2)c1	/	32µM*	?	/
CN1C[C@@H](NC(=O)c2ccccn2)C[C@H]1c1nc(-c2ccc(OC(F)(F)F)cc2)no1	-25%[70.6 µM]	79µM*	?	i
CCCN(C)c1nccnc1OC1CCN(C(=O)Cc2ccccc2OC)C1 (centres undefined)	-11%	?	?	35µM*
COc1cccc(C(=O)NCCC2CCN(C(=O)Nc3cccc(F)c3)CC2)c1	0%	-23%	?	i
NCC(=O)N1CCCC(N2CCN(c3cccc(C(F)(F)F)c3)CC2)C1 (centres undefined)	-3%	-8%	?	i
CCN(CC)C(=O)CCc1c(C)nn(-c2ccccc2C)c1Oc1cccc(F)c1	-16%	40µM*	?	i
CCOC(=O)C1CCN(C(=O)C2CCCN(Cc3cccc(-c4ccsc4)c3)C2)CC1 (centres undefined)	/	35µM*	?	/
C#CCNC(=O)C1CCCN(Cc2cccc(-c3ccc(F)cc3F)c2)C1 (centres undefined)	/	45µM*	?	/
COc1ccc(C(=O)N2CC(Cn3c(C)cnc3-c3ccncc3)C2)cn1	/	i	-4%	/
CN(C)C[C@@H]1CN(C2CCOCC2)C[C@H]1NC(=O)c1cc2ccccc2[nH]1	-19%	32µM*	?	i
CCn1ccc2sc(C)c(C(=O)N3CCN(c4ccc(F)cc4)CC3)c2c1=O	-17%	?	-10%	i
CC(C(=O)N1CCOc2ccc(CCC(=O)NCC3CC3)cc2C1)c1ccccc1 (centres undefined)	/	?	-11%	/
O=C1COc2ccc(OCc3cncs3)nc2CN1Cc1ccccc1	-28%[70.6 µM]	?	?	i
CC(C)C[C@@H]1N[C@H](C(=O)NCc2ccc(F)cc2)Cc2c[nH]c3cccc1c23	-16%[70.6 µM]	28µM*	40µM*	i
CC1CCc2nn3ccn(CC(=O)Nc4ccccc4)c(=O)c3c2C1 (centres undefined)	-4%	-21%	-15%	i
O=C(NCc1cccc(Cl)c1)c1cnc2c(c1)N(C(=O)CCc1ccccc1)CCC2	-18%[70.6 µM]	?	100µM*	i
Cc1nn(-c2ccccc2)c2c1C(C1CC1)N(C1CN(C(=O)NC(C)(C)c3ccccc3)C1)C2=O (centres undefined)	/	?	14µM*	/
Cn1ccc(NC(=O)C2(C)COCc3cnc(Nc4ccccc4)nc32)n1 (centres undefined)	0%[70.6 µM]	?	?	i
C[S+](=O)([O-])c1ccc(-c2nnc3ccc(C(=O)NCc4ccc(F)cc4)cn23)cc1	/	-2%	-19%	/
COCCn1c(=O)c(C(=O)N2CCN([S+](=O)([O-])c3ccc(C)cc3)CC2)nc2cccnc21	/	i	5%	/
Cn1ncc2c(C(=O)Nc3ccc(F)cc3)cc(-c3ccccc3C(F)(F)F)nc21	/	28µM*	?	/
SMILES	NPR1 antag	HEK cytotox	NIH3T3 tox	FLuc inh
O=C(c1ccc2ccccc2n1)N1CCC(n2cc(-c3nc(-c4ccccc4)no3)nn2)C1 (centres undefined)	?	?	?	28µM*
O=C(NCc1cccs1)c1cccc2c1CCN2C(=O)c1ccc(F)cc1	-14%	?	-27%	i
Cc1ccc(-c2nc(C(=O)NCc3cccc(C)c3)no2)cc1	-3%	79µM*	?	?
OC(c1cccc(C(F)(F)F)c1)c1nc(Nc2ccncc2)n[nH]1 (centres undefined)	-12%[70.6 µM]	?	-66%[138 µM]	i
O=C(Nc1ccc(F)cc1)c1cccn2cncc12	-1%[70.6 µM]	?	-27%[138 µM]	45µM*
CC(C)NC(=O)c1cc(-c2ccc(F)cc2)nc2c1cnn2C	/	79µM*	?	/
CN1C(=O)C2(CCN(Cc3ccccc3)C2)c2ccccc21 (centres undefined)	0%[70.6 µM]	100µM*	?	i
COC(=O)[C@@H]1Cc2c([nH]c3ccccc23)[C@H]2C[C@@H](NCCNC(C)=O)C[C@@H](c3ccccc3)N21	-4%	?	79µM*	?
COC(=O)[C@H](NC(=O)[C@@H]1C[C@@H](NC(=O)CSC)CCN1S(=O)(=O)c1ccc(OC)cc1)C(C)C	-1%	2%	-1%	i
